# Measured values: PubChem BioAssay (NCATS)
# Values without a mark were called inactive. Results filed as inconclusive are left out. Active and inactive are the calls of the source. Unless noted, calls follow the shape of the dose curve; as a rule, active = well fitted curve in either direction with a large enough effect (not every such curve was filed as active); inconclusive = small, poorly fitted or top-dose-only effect, or another doubt; inactive = flat fitted curve, though single readings scatter.
# Tests used:
# [1] = molecular target: Lysosomal acid glucosylceramidase (Homo sapiens) (UniProt P04062); experiment: Glucocerebrosidase-p2 (AID 348; in the data active = potency below about 10 µM; also: potency is read from the fitted curve at half-maximal effect); settings: purified GBA, blue fluorogenic substrate, 40 min
# How it was run: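 Compounds titrated from 0.6 nM upwards against 0.2 nM enzyme in pH 5.9 citric acid/KH2PO4, taurocholate, tween-20; blue fluorogenic substrate 80 uM, 40 min room temperature, stopped and read Ex 365/Em 440 for AC50.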
# [2] = AP1 Signaling Pathway (AID 357); settings: ME-180 AP-1-bla reporter, EGF-induced, beta-lactamase ratio, 5 h; at 7.69 µM (top of the series) unless noted; also: % is scaled to controls: 0 for no effect and ±100 for the full control effect
# How it was run: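 Titration-series screen for positive or negative modulators of EC50 EGF-induced signaling in ME-180 cells carrying an AP-1-driven beta-lactamase reporter. After 5 hours at 37 degrees Celsius, CCF4 460nm/530nm emission ratio gave %Activity; AC50 values derived.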
# [3] = NFAT Signaling Pathway (AID 444); settings: Jurkat NFAT-bla M1, carbachol, beta-lactamase ratio, 5 h; at 7.69 µM (top of the series) unless noted;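 also: carbachol stimulus at about its EC50 of 1 µM final; % is scaled to controls: 0 for no effect and ±100 for the full control effect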
# How it was run: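 Jurkat cells with NFAT-driven β-lactamase reporter and co-expressed M1 receptor, stimulated with carbachol (final 1 uM, ~EC50), compound titration, 5 h at 37 °C. CCF4 loaded 1 h at RT; 460/530 nm ratio gave %activity and AC50.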
# [4] = Stat Signaling Pathway (AID 446); settings: ME-180 SIE beta-lactamase reporter, IL-6 stimulated, 5 h; at 7.69 µM (top of the series) unless noted;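 also: ME-180 cervical cancer cells given 40 pM IL-6 alongside compound; SIE-controlled beta-lactamase reporter measured as 460/530 nm FRET emission ratio; % is scaled to controls: 0 for no effect and ±100 for the full control effect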
# How it was run: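 Reporter line: ME-180 cervical carcinoma, SIE-beta-lactamase. Treatment: compound with 40 pM IL-6, 5 hrs, 37 C, in low-serum OPTI-MEM with 10 mM HEPES pH 7.3. Detection: 460/530 nm fluorescence.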
# [5] = molecular target: Glucocorticoid receptor (Homo sapiens) (UniProt P04150); experiment: GR-EFC Redistribution (AID 451; calls by dose curve; also: potency is read from the fitted curve at half-maximal effect); settings: CHO-K1 GR-EFC translocation, beta-gal luminescence, 2 h
# How it was run: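 CHO-K1 cells expressing nuclear EA and GR-ED fragments of b-gal; compounds titrated up to 46 uM final, 2 h at 37 C. GR nuclear translocation read as complemented b-gal luminescence after 1 h RT detection.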
# [6] = molecular target: Mitogen-activated protein kinase 10 (Mus musculus) (UniProt Q61831); experiment: JNK3 AlphaScreen Assay (AID 530); settings: JNK3 lysate, c-Jun phosphorylation; series mostly up to 57.1 µM;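 also: kinase came from lysate of stimulated human HepG2 cells; signal reports phosphorylation of biotinylated GST-cJun 1-79 at Ser73 with 10 µM ATP; % is scaled to controls: 0 for no effect and ±100 for the full control effect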
# How it was run: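 Pre-activated (IL-1β/TNFα) JNK3 in HepG2 lysates phosphorylates biotin-GST-cJun(1-79), 10 uM ATP; anti-phospho-cJun(Ser73) AlphaScreen read at room temperature, pH 7.6 Tris buffer. Compounds pre-incubated 15 min as titrations.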
# [7] = molecular target: 3',5'-cyclic-AMP phosphodiesterase 4B (Homo sapiens) (UniProt Q07343); experiment: qHTS Assay for Inhibitors of PDE-IV (AID 607; active = well fitted activation curve with a large enough effect in the main read-out, with a control signal flat, not every such curve was filed as active; also: % of control where 0% means no effect); settings: HEK293 ACTOne CNG channel cells, membrane potential fluorescence; series mostly up to 22.9 µM
# How it was run: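 Cell-based read-out of cAMP via a modified cyclic nucleotide-gated channel and membrane potential dye (535/590 nm) in HEK293 cells expressing PDE4 endogenously. Compounds tested up to 22.9 uM final; 100 uM RO 20-1724 reference.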
# [8] = Primary qHTS for small molecule stabilizers of the endoplasmic reticulum resident proteome: Secreted ER Calcium Modulated Protein (SERCaMP) assay (AID 1508630; active = well fitted curve in the direction sought with a large enough effect; an effect the other way counts as inactive or inconclusive; also: % is scaled to controls: 0 for no effect and ±100 for the full control effect); settings: SH-SY5Y GLuc-SERCaMP (Gaussia luciferase released on ER calcium loss) secretion, thapsigargin, luminescence; series mostly up to 38.4 µM
# How it was run: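 GLuc-SERCaMP-expressing SH-SY5Y cells, pretreated 16 h with compound, are challenged with thapsigargin to empty ER calcium stores; after 4 h, coelenterazine is added directly to the medium and luminescence is imaged.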
# [9] = molecular target: Cytochrome P450 3A4 (Homo sapiens) (UniProt P08684); experiment: qHTS Assay for Activators of Cytochrome P450 3A4 (AID 885; active = well fitted curve in the direction sought with a large enough effect; an effect the other way counts as inactive or inconclusive; also: nearly all actives have a fitted effect of over 65% in size); settings: recombinant CYP3A4, Luciferin-PPXE luminescence, 60 min; series mostly up to 57.1 µM
# How it was run: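 Signal was normalized against complete inhibition by 57 uM ketoconazole. The reaction used 20nM CYP3A4 with 25uM Luciferin-PPXE, 10-min compound preincubation and a 60-min NADPH-supported step at RT.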
# [10] = molecular target: Glucocorticoid receptor (Homo sapiens) (UniProt P04150); experiment: GR-GFP Redistribution (AID 450;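 active = compounds whose dose series gives a full or clear partial fitted curve of increased nuclear translocation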; also: potency is read from the fitted curve at half-maximal effect); settings: U2OS GR-GFP nuclear translocation, laser cytometry, 2 h
# [11] = qHTS Assay for Identification of Small Molecule Agonists for Hypoxia Response Element Signaling Pathway (AID 914; active = well fitted activation curve with a large enough effect in the signal ratio, with a control signal flat, not every such curve was filed as active; the % refers to the signal ratio; also: potency is read from the fitted curve at half-maximal effect; as to activation: % of control where 0% means no effect); settings: ME-180 (cervical carcinoma) HRE-bla reporter, beta-lactamase ratio, CoCl2, 17 h; activation: hits give high values
# How it was run: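 Compounds in a titration series were added to ME-180 reporter cells alongside an EC50 level of CoCl2. After 17 hours, beta-lactamase activity was read as the 460nm/530nm emission ratio of CCF4, giving AC50 values.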
# Chain of 3',5'-cyclic-AMP phosphodiesterase 4B (Homo sapiens) (Q07343 whole entry, looked up): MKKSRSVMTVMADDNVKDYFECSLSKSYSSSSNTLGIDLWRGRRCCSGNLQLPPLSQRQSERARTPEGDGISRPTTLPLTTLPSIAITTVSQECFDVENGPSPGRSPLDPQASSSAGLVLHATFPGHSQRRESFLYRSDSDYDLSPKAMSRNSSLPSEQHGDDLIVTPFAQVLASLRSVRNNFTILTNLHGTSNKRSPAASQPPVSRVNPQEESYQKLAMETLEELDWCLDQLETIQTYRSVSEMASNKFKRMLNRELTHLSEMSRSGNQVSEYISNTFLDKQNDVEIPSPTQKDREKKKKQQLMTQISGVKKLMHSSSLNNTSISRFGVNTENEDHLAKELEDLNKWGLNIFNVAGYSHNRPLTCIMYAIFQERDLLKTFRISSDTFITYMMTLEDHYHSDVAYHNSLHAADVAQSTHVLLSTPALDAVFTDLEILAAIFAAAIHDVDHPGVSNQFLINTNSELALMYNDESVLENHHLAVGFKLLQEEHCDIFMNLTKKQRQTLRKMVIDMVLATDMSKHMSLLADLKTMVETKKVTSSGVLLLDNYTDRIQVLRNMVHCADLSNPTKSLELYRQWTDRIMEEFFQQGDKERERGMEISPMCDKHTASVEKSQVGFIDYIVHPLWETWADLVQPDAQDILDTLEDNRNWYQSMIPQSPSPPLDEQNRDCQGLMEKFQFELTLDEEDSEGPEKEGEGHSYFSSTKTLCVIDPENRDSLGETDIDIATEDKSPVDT
# Chain of Glucocorticoid receptor (Homo sapiens) (P04150 whole entry, looked up, the tested form may be a part): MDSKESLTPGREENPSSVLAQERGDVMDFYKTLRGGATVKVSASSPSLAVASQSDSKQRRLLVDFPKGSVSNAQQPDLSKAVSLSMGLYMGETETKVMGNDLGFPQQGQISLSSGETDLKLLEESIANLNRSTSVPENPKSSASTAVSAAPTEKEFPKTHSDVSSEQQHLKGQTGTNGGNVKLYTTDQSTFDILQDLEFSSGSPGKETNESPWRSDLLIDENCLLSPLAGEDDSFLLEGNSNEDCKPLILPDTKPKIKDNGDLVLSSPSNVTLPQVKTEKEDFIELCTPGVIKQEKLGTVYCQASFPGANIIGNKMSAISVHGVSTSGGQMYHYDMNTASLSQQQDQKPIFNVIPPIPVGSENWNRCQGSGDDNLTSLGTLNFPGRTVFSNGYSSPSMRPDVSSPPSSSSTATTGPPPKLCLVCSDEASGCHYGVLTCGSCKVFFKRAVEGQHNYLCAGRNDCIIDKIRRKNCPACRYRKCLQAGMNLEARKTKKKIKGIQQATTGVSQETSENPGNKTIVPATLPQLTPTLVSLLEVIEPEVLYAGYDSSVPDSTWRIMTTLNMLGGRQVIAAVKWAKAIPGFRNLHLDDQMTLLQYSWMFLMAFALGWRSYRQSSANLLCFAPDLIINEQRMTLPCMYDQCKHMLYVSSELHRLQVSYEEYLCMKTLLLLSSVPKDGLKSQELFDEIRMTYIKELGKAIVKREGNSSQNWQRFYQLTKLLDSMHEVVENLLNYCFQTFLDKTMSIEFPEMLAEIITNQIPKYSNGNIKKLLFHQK
# Chain of Lysosomal acid glucosylceramidase (Homo sapiens) (P04062 whole entry, looked up): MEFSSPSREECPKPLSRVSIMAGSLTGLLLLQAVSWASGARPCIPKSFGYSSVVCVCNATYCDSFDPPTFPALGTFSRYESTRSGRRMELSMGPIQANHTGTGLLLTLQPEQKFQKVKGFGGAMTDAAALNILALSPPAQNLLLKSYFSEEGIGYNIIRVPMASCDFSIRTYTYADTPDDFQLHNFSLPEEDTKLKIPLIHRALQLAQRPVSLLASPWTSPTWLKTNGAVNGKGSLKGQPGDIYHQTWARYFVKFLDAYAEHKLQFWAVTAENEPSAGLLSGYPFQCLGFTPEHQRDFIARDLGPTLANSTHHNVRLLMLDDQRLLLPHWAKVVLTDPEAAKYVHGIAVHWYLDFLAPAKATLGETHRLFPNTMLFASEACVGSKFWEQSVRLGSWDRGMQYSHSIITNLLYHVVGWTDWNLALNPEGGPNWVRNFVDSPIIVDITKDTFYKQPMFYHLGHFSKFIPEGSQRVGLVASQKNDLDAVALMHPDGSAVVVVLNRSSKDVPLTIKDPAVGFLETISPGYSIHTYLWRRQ
# Chain of Cytochrome P450 3A4 (Homo sapiens) (P08684 whole entry, looked up): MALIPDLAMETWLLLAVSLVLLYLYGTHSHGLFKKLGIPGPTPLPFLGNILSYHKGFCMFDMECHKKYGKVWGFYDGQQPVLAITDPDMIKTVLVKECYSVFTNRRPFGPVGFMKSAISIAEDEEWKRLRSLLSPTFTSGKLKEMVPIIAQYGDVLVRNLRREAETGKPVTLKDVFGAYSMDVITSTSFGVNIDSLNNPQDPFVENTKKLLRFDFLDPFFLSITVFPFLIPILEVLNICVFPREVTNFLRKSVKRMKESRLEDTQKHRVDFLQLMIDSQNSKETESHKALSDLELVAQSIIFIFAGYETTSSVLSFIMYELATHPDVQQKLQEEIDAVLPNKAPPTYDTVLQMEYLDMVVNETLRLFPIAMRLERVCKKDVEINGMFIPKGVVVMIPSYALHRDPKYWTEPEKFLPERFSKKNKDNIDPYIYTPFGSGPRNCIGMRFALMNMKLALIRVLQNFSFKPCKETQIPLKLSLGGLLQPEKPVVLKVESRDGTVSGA
SMILES,Potency [1] [µM],"activity change, negative = inhibition [2]","activity change, negative = inhibition [3]","activity, negative = inhibition [4] [%]",Potency [5] [µM],Potency [6],Potency [7],outcome [8],Potency [9],Potency [10] [µM],activation [11] [%],Potency [11]
O=C(c1csnn1)N1CCC[C@@]2(CCN(c3cccc(-c4ccccc4)c3)C2)C1,> 11.4,-28.1%,12.1%,6.22,> 46,inactive,inactive,inactive,,,,
COCC(=O)N1CCC[C@@]2(CCN(Cc3nccs3)C2)C1,> 11.4,-2.92%,0.146%,4.7,> 46,inactive,inactive,inactive,inactive,,,
O=c1c(-c2cc(F)cc(F)c2)nc2cnc(Oc3ccccc3)nc2n1C1CC1,> 11.4,-6.73%,-0.993%,,> 46,inactive,inactive,inactive,,> 9.22,7.93,
COc1cccc(Cn2c(=O)c(-c3ccc(Cl)cc3)nc3cnc(N(C)C)nc32)c1,> 11.4,122% [activator] (active),154% [activator] (active),,> 46,inactive,inactive,inactive,,> 9.22,,0.316 µM (active)
CC(C)NC(=O)N1CC[C@@]2(CCCN(C(=O)c3cccc(F)c3)C2)C1,> 11.4,-5.48%,10.1%,,> 46,inactive,inactive,inactive,,,,
CCNc1ncc2nc(-c3ccccc3)c(=O)n(-c3ccc(OC)cc3)c2n1,> 11.4,27.6%,,,> 46,inactive,,inactive,,> 9.22,,3.16 µM (active)
O=c1c(CCc2ccccc2)nc2cnc(Nc3ccccc3)nc2n1Cc1cccs1,> 11.4,-26.7%,,-23.5,> 46,inactive,inactive,inactive,,> 9.22,,
O=C(c1ccncc1)N1CCC2(CCN(Cc3cc(C(F)(F)F)cc(C(F)(F)F)c3)CC2)CC1,> 11.4,2.71%,,-0.397,> 46,inactive,inactive,inactive,,,,
Cn1cccc1C(=O)N1CCC2(CCCN(C(=O)Nc3cccc(C#N)c3)C2)CC1,> 11.4,-6.91%,,-16.1,> 46,inactive,inactive,inactive,,,,
